Screening results (PubChem)
JMJD2A Tudor: JMJD2A Tudor domain (human) inhibition; O75164; AlphaScreen JMJD2A-Tudor / H3K4me3 peptide binding; Potency, µM (titrated, usually from 114 µM), for the others: at the top dose activity change, negative = inhibition, usual class: inhibitors; actives 4.4% (n = 390,000); AID 504339; also: potency is read from the fitted curve at half-maximal effect; % is scaled to controls: 0 for no effect and ±100 for the full control effect; nearly all actives have a fitted effect of over 50% in size
G9a inh: inhibitors of human histone lysine methyltransferase G9a | actives 8.8% (n = 350,000) | G9a H3K9 monomethylation, AlphaScreen, 2 h | Q96KQ7 | Potency, µM (top dose mostly 102 µM), for the others: at the top dose activity, negative = inhibition, actives largely listed as inhibitors; also: potency is read from the fitted curve at half-maximal effect; % is scaled to controls: 0 for no effect and ±100 for the full control effect; nearly all actives have a fitted effect of over 75% in size
Target sequence (Q96KQ7 913-1193 limits assumed): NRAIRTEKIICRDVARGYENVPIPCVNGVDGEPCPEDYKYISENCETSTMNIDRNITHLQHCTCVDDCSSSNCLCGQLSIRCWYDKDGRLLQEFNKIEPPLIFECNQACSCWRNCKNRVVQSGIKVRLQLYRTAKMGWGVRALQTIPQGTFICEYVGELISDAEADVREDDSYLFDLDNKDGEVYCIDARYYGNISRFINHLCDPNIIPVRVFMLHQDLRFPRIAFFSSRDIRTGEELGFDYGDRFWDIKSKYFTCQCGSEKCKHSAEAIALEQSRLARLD
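Using a bead-based AlphaScreen, monomethylated H3K9 product from 2 h room-temperature reactions (G9a 20 nM, peptide 500 nM, SAM 20 uM) was detected with 0.5 ug/mL rabbit anti-H3K9me1 antibody.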
BAZ2B inh: BAZ2B (human) inhibition | Potency, µM (series often up to 114 µM), for the others: top-dose activity change, negative = inhibition, hits mostly inhibitors | actives 4.4% (n = 360,000) | AlphaScreen BAZ2B-H3K14Ac peptide displacement | Q9UIF8 | AID 504333; also: potency is read from the fitted curve at half-maximal effect; % is scaled to controls: 0 for no effect and ±100 for the full control effect; nearly all actives have a fitted effect of over 60% in size
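Compounds, titrated to a top concentration of 110 uM, were incubated 30 min at room temperature with preformed BAZ2B/acetyl-K14 H3 peptide complex (50 nM each). Proximity signal was measured by AlphaScreen after 20 min with beads.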
L3MBTL1 inh: L3MBTL1 (human) inhibition | Q9Y468 | AlphaScreen L3MBTL1–H3K9me1 peptide binding | Potency, µM (doses to about 57.1 µM), for the others: at the highest dose activity, negative = inhibition, actives largely listed as inhibitors | actives 0.66% (n = 230,000); also: potency is read from the fitted curve at half-maximal effect; % is scaled to controls: 0 for no effect and ±100 for the full control effect; nearly all actives have a fitted effect of over 60% in size
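L3MBTL1 50 nM + b-AHA-H3(1-15)K9me1 75 nM, 30 min RT; compound added, 30 min RT; streptavidin donor/Ni-chelate acceptor beads 10 ug/mL each final, 30 min RT dark; AlphaScreen read.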
PI5P4K alpha inh: PI5P4K alpha (human) kinase inhibition | P48426 | PI5P4Kalpha enzyme, ADP-Glo luminescence, 60 min; stronger effect = lower value | max response, % | actives 1.2% (n = 330,000); active = max response of -50% or lower; inconclusive = between -30% and -50%; inactive = -30% or higher; also: value at the top dose of about 77 µM; % is scaled to controls: 0 for no effect and ±100 for the full control effect
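Luminescence from ADP-Glo served as readout of PI5P4Kalpha activity in a qHTS format. Reaction: enzyme, substrate, compound, ATP at 5 microM final, 60 min at RT.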
HP1b chromo inh: HP1-beta chromodomain-methylated histone interaction inhibition; AID 540317; Potency, µM (doses to about 114 µM), without a hit: top-dose activity change, negative = inhibition, usual class: inhibitors; AlphaScreen HP1-beta / biotin-H3K9me3 peptide binding; actives 0.56% (n = 390,000); P83916; also: potency is read from the fitted curve at half-maximal effect; nearly all actives have a fitted effect of over 70% in size
Target sequence (P83916 whole entry, looked up): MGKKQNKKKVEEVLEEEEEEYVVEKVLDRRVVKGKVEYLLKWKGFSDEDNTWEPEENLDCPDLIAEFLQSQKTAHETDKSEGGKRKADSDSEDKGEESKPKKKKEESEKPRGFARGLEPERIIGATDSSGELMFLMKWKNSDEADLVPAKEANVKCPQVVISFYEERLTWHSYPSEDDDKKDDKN
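Compound inhibition of the preformed complex between 50 nM HP1-beta and 50 nM biotinylated H3K9me3 peptide was read by AlphaScreen. Buffer was PBS pH 7.4 with 0.01% Tween-20. Incubations ran 30 min at room temperature, with 10 ug/mL donor/acceptor beads.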
* = called active by the depositor; [ ] = dose if it differs, or a comment. Compounds with a hit are over-represented: about 11% of the library has one in this group of screens. Unless noted, calls follow the shape of the dose curve; as a rule, active = well fitted inhibition curve with a large enough effect; inconclusive = small, poorly fitted or top-dose-only effect; inactive = no such curve, though single readings can be large or run the other way.

Screening O=C(CNc1ccc2ccccc2c1)N/N=C/c1ccc(C(=O)O)cc1 returned JMJD2A Tudor -19%, G9a inh inconclusive, BAZ2B inh inconclusive, L3MBTL1 inh -1%, PI5P4K alpha inh 8 and HP1b chromo inh 21%.
For COc1ccc(-c2n[nH]c(=S)n2Cc2ccccc2)cc1 the results were JMJD2A Tudor 25µM*, BAZ2B inh -10%, L3MBTL1 inh -1%, PI5P4K alpha inh -9 and HP1b chromo inh 4%.
COC(=O)c1ccc(NC(=O)CSc2n[nH]c(CC(C)C)n2)cc1 was read as JMJD2A Tudor -10%, G9a inh inconclusive, BAZ2B inh 5% and HP1b chromo inh 31%.
O=C(O)CN1C(=O)C2C3CC(C2C1=O)C1C(c2ccc(Cl)cc2)c2sc(=O)[nH]c2SC31 (centres undefined) was read as JMJD2A Tudor -17%, G9a inh 50µM*, BAZ2B inh -26%, PI5P4K alpha inh 0 and HP1b chromo inh -1%.
For Cc1cccc(NS(=O)(=O)c2ccc(-c3ccc(=O)[nH]n3)o2)c1 the results were JMJD2A Tudor -17%, G9a inh -21%, BAZ2B inh -8%, PI5P4K alpha inh 2 and HP1b chromo inh 62%.
For OC(c1ccc(Cl)c(F)c1)c1ncc(-c2ccc(Cl)cc2)[nH]1 (centres undefined) the results were PI5P4K alpha inh 15.
`CCN1C(=O)[C@H]2[C@H]3CN=C(SCc4ccc(C#N)cc4)N3[C@@](Cc3ccccc3)(C(=O)OC)[C@H]2C1=O` gave JMJD2A Tudor -36%, L3MBTL1 inh 0%, PI5P4K alpha inh 0 and HP1b chromo inh 34%.
`COc1ccc(Br)cc1S(=O)(=O)N1CCN(S(=O)(=O)c2ccc3c(c2)OCCO3)CC1` gave JMJD2A Tudor -17%.
For CCCOC(=O)c1ccc(Cn2nnc3sc4c(c3c2=O)CCC(C)C4)cc1 (centres undefined) the results were JMJD2A Tudor -11%, G9a inh inconclusive, BAZ2B inh -13% and HP1b chromo inh 38%.
Screening CCCCC(=O)NC(=S)NNC(=O)c1ccc(OC)cc1 returned JMJD2A Tudor -1%, G9a inh 3%[12.7 µM], BAZ2B inh 4%, L3MBTL1 inh 10%, PI5P4K alpha inh inconclusive and HP1b chromo inh 36%.
`CCCCCC(=O)Nc1cccc(C2=NOC3(C2)C[C@H](C(N)=O)N(C(=O)c2ccccc2)C3)c1` (some centres undefined) gave JMJD2A Tudor -32%, G9a inh -11%[59 µM], BAZ2B inh -18%, PI5P4K alpha inh -21 and HP1b chromo inh 38%.
Screening CN1CCc2c(sc3c2C(=O)NC(c2ccc(OC(=O)c4ccccc4)cc2)N3)C1 (centres undefined) returned JMJD2A Tudor -30%, G9a inh 13µM*, BAZ2B inh -17% and HP1b chromo inh -5%.
Screening CCCCC(=O)Nc1nnc(S(=O)(=O)N(CC)c2cc(C)cc(C)c2)s1 returned JMJD2A Tudor -15%, G9a inh -19%[59 µM], BAZ2B inh -12% and HP1b chromo inh 34%.
Cc1ccccc1OCc1n[nH]c(=S)n1-c1ccccc1 was read as JMJD2A Tudor -34%, G9a inh 10µM*, BAZ2B inh -31%, L3MBTL1 inh -2%, PI5P4K alpha inh -3 and HP1b chromo inh 16%.
CCC1CC=CC2C1C(=O)N(Cc1ccccc1)C2c1ccc(OC)c(Cl)c1 (centres undefined) was read as JMJD2A Tudor 7% and HP1b chromo inh 43%.
`COc1cc(OC)cc(C(=O)Nc2ccc(-c3nc4cc(C(C)C)ccc4o3)cc2)c1` gave JMJD2A Tudor 5%, G9a inh 0%[59 µM], BAZ2B inh -1% and HP1b chromo inh 32%.
`COc1ccc(/C=C/C(=O)OC(C)CN2CCCCC2)cc1` (centres undefined) gave JMJD2A Tudor -14%, G9a inh 20µM*, BAZ2B inh -27%, L3MBTL1 inh -5%, PI5P4K alpha inh -1 and HP1b chromo inh 25%.
`CCOC(=O)Cc1csc(NC(=O)c2ccco2)n1` gave JMJD2A Tudor 79µM*, G9a inh -5%[12.7 µM], BAZ2B inh -3%, L3MBTL1 inh 0% and HP1b chromo inh 15%.
`C/C(=N\NC(=O)c1c[nH]c2ccccc12)c1ccccn1` gave JMJD2A Tudor 50µM*, G9a inh 16%, BAZ2B inh 10µM*, L3MBTL1 inh 8.9µM*, PI5P4K alpha inh 4 and HP1b chromo inh 39%.
Cc1ccc(-c2nc(CS(=O)CC(=O)NC3CCC(C)CC3)c(C)o2)cc1 (centres undefined) was read as JMJD2A Tudor -24%, G9a inh 50µM*, BAZ2B inh -25%, PI5P4K alpha inh -12 and HP1b chromo inh 3%.
O=C(CN1CCCc2ccccc21)NCc1ccccc1Cl was read as JMJD2A Tudor -36%, G9a inh 45µM*, BAZ2B inh -39%, L3MBTL1 inh -14%, PI5P4K alpha inh 17 and HP1b chromo inh 1%.
CC(C)NC(=S)NNc1nc2ccccc2s1 was read as JMJD2A Tudor 45µM*, G9a inh 2.2µM*, BAZ2B inh -34%, L3MBTL1 inh -10%, PI5P4K alpha inh -67* and HP1b chromo inh 50µM*.
Screening CCN(CCCc1ccccc1)CCCc1ccccc1 returned JMJD2A Tudor 22µM*, G9a inh inconclusive, BAZ2B inh inconclusive, L3MBTL1 inh 9%, PI5P4K alpha inh 6 and HP1b chromo inh -9%.
For Cc1nc(-c2ccccc2)sc1-c1n[nH]c(=S)n1C the results were JMJD2A Tudor 10µM*, G9a inh 3.5µM*, BAZ2B inh 79µM*, L3MBTL1 inh -5% and HP1b chromo inh 12%.
For CCOC(=O)c1c(NC(=O)COc2ccc(Cl)cc2C)sc2c1CCCCC2 the results were JMJD2A Tudor -20%, G9a inh 6.3µM*, BAZ2B inh -6% and HP1b chromo inh inconclusive.
Screening Cc1cc(O)c(C(=O)/C=C/c2ccc(C(C)C)cc2)c(=O)o1 returned JMJD2A Tudor -29%, G9a inh -5%, BAZ2B inh 2%, PI5P4K alpha inh -63* and HP1b chromo inh 25%.
`CCc1c(C)sc(NC(=O)c2noc(C)c2[N+](=O)[O-])c1C#N` gave JMJD2A Tudor -19%, G9a inh 40µM*, BAZ2B inh -38%, PI5P4K alpha inh -3 and HP1b chromo inh -8%.
O=C1/C(=C/c2cccnc2)SC(=S)N1CC1CCCO1 (centres undefined) was read as JMJD2A Tudor -35%, G9a inh -20%, BAZ2B inh -35%, L3MBTL1 inh -11%, PI5P4K alpha inh -7 and HP1b chromo inh -16%.
S=c1[nH]nc(Cc2n[nH]c(=S)n2-c2ccccc2)n1-c1ccccc1 was read as JMJD2A Tudor 8.9µM*, G9a inh 10µM*, BAZ2B inh -3%, PI5P4K alpha inh 5 and HP1b chromo inh 40%.
For CCOC(=O)c1c(C)oc2ncnc(NCCCN3CCN(c4cc(C)ccc4C)CC3)c12 the results were JMJD2A Tudor inconclusive, G9a inh inconclusive, BAZ2B inh inconclusive and HP1b chromo inh 2%.
`COc1ccccc1OC(=O)CCc1nc2ccccc2s1` gave JMJD2A Tudor 0%, G9a inh 50µM*, BAZ2B inh inconclusive, L3MBTL1 inh 0%, PI5P4K alpha inh inconclusive and HP1b chromo inh 51%.
